The structures appear in SMILES notation. Calls of active or inactive are those of the source. The call rests on the fitted dose curve; in most records, active means well fitted curve in the direction sought with a large enough effect in the repeat runs; inconclusive means weak or mixed curves; inactive means flat fitted curve, though single readings scatter.

This note sets out measurements from PubChem BioAssay (Tox21).

The first experiment is described as follows: qHTS assay to test for compound auto fluorescence at 590 nm (red) in HepG2 cells (AID 720674). As to conditions: HepG2 autofluorescence, red 540/590 nm, 1 h; series mostly up to 46 µM. In outline: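 We screened compounds on adherent HepG2 cells, incubating them for an hour at 37 C in 5% CO2 before reading emission at 590 nm under 540 nm excitation; values reflect equivalence to Rose Bengal sodium fluorescence.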
(qHTS replaces the single test concentration by a dilution series.)
Regarding `CC(C)=CCCC(C)CC(=O)O` (stereo not given), the result was inactive.

Turning to `NCCc1cnc[nH]1`, the result was inactive.

As for `CCCCOCCOCCOCc1cc2c(cc1CCC)OCO2`, the result was inactive.

As to `C=C1CC[C@H]2C[C@@H]1C2(C)C`, the call was inactive.

For `CC(C)OC(=O)c1ccccc1`, the outcome was inactive.

Regarding `O=Cc1cccc([N+](=O)[O-])c1`, the call was inactive.

In the case of `CCOC(=O)Nc1ccc(NCc2ccc(F)cc2)nc1N`, the result was inactive.

`Cc1ccc(C#N)cc1`: the compound was classed as inactive.

Take `CCC=O`: the result was inactive.

Regarding `CC/C=C\CC/C=C/CO`, the compound was classed as inactive.

Regarding `COC(=O)CCSCCC(=O)OC`, the result was inactive.

Turning to `FC1(F)C(F)(F)C(F)(F)C2(F)C(F)(F)C(F)(F)C(F)(F)C(F)(F)C2(F)C1(F)F` (stereo not given), the compound was classed as inactive.

Turning to `Cc1[nH]c(=O)c(C#N)cc1-c1ccc2nccn2c1`, the compound was classed as inactive.

For `CCO/C([O-])=N/c1c[n+](N2CCOCC2)no1`, the compound was called inactive.

Turning to `OC1CCCCC1c1ccccc1` (stereo not given), the compound was classed as inactive.

With `CC(C)(O)C(=O)c1ccccc1`, the compound was classed as inactive.

As for `COC(=O)C1=C(C)NC(C)=C(C(=O)OC)C1c1ccccc1[N+](=O)[O-]`, the compound was classed as inactive.

With `C[C@H](NC(CCc1ccccc1)C(=O)O)C(=O)N1CCC[C@H]1C(=O)O` (stereo not given in full), the compound was classed as inactive.

Consider `Nc1c[n+](N2CCOCC2)no1`, for which the result was inactive.

On to `O=c1cc(-c2ccccc2)oc2ccccc12`, for which the outcome was inactive.

For the compound `CCOc1ccc(C(=O)OCCN(CC)CC)cc1`, the compound was called inactive.

Take `Cc1nc2c([nH]1)c(=O)n(C)c(=O)n2Cc1ccco1`: the outcome was inactive.

As to `CC(=O)N(CC(O)CO)c1c(I)c(C(=O)NCCO)c(I)c(C(=O)NCC(O)CO)c1I` (stereo not given), the call was inactive.

Consider `CCCC(=O)O[C@]1(C(=O)CO)CC[C@H]2[C@@H]3CCC4=CC(=O)CC[C@]4(C)[C@H]3[C@@H](O)C[C@@]21C`, for which the outcome was inactive.

As to `CCCCCCCCCCCCCCCCC`, the call was inactive.

Take `CO[C@]12C[C@@H](COC(=O)c3cncc(Br)c3)CN(C)[C@@H]1Cc1cn(C)c3cccc2c13`: the outcome was inactive.

For `NCCCNCCSP(=O)(O)O`, the call was inactive.

As to `CC(=O)OC/C=C(\C)CC/C=C(\C)CCC=C(C)C`, the compound was called inactive.

`CC(C)(C)c1ccc(O)c(O)c1`: the outcome was inactive.

Regarding `C=C(C)CS(=O)(=O)O`, the outcome was inactive.

As to `NC(CSCC(=O)O)C(=O)O` (stereo not given), the compound was called inactive.

Take `CO/N=C(/C(=O)N[C@@H]1C(=O)N2C(C(=O)OCOC(=O)C(C)(C)C)=C(C)CS[C@H]12)c1csc(N)n1`: the compound was called inactive.

With `CC(C)(c1ccc(O)cc1)c1ccc(O)cc1`, the call was inactive.

Take `O=C1CCCN1C1CCCCC1`: the compound was called inactive.

With `CC(C)NC(=O)NC(C)C`, the compound was called inactive.

`CCOC(=O)CC(C)=O`: the outcome was inactive.

Turning to `CN(C)CCCN1c2ccccc2CCc2ccc(Cl)cc21`, the outcome was inactive.

`CC(C)(C)c1nnc(NS(=O)(=O)c2ccccc2)s1`: the call was inactive.

On to `O=C(O)CN(CCOCCOCCN(CC(=O)O)CC(=O)O)CC(=O)O`, for which the outcome was inactive.

Turning to `CCCCNC(=O)NCCCC`, the outcome was inactive.

The next experiment can be described thus: qHTS assay to test for compound auto fluorescence at 535 nm (green) in HepG2 cells (AID 720675). As to conditions: green autofluorescence 485/535 nm, 1 h; series mostly up to 46 µM.
Take `CC(C)=CCCC(C)CC(=O)O` (stereo not given): the compound was classed as inactive.

In the case of `NCCc1cnc[nH]1`, the compound was called inactive.

As to `CCCCOCCOCCOCc1cc2c(cc1CCC)OCO2`, the result was inactive.

As for `C=C1CC[C@H]2C[C@@H]1C2(C)C`, the call was inactive.

On to `CC(C)OC(=O)c1ccccc1`, for which the call was inactive.

As for `O=Cc1cccc([N+](=O)[O-])c1`, the result was inactive.

As for `CCOC(=O)Nc1ccc(NCc2ccc(F)cc2)nc1N`, the compound was classed as inactive.

Consider `Cc1ccc(C#N)cc1`, for which the call was inactive.

`CCC=O`: the compound was called inactive.

With `CC/C=C\CC/C=C/CO`, the result was inactive.

On to `COC(=O)CCSCCC(=O)OC`, for which the compound was called inactive.

As to `FC1(F)C(F)(F)C(F)(F)C2(F)C(F)(F)C(F)(F)C(F)(F)C(F)(F)C2(F)C1(F)F` (stereo not given), the result was inactive.

`Cc1[nH]c(=O)c(C#N)cc1-c1ccc2nccn2c1`: the result was inactive.

Turning to `CCO/C([O-])=N/c1c[n+](N2CCOCC2)no1`, the result was inactive.

For the compound `OC1CCCCC1c1ccccc1` (stereo not given), the result was inactive.

With `CC(C)(O)C(=O)c1ccccc1`, the compound was called inactive.

`COC(=O)C1=C(C)NC(C)=C(C(=O)OC)C1c1ccccc1[N+](=O)[O-]`: the result was inactive.

For the compound `C[C@H](NC(CCc1ccccc1)C(=O)O)C(=O)N1CCC[C@H]1C(=O)O` (stereo not given in full), the outcome was inactive.

As to `Nc1c[n+](N2CCOCC2)no1`, the outcome was inactive.

On to `O=c1cc(-c2ccccc2)oc2ccccc12`, for which the compound was called inactive.

On to `CCOc1ccc(C(=O)OCCN(CC)CC)cc1`, for which the compound was called inactive.

Take `Cc1nc2c([nH]1)c(=O)n(C)c(=O)n2Cc1ccco1`: the compound was called inactive.

With `CC(=O)N(CC(O)CO)c1c(I)c(C(=O)NCCO)c(I)c(C(=O)NCC(O)CO)c1I` (stereo not given), the compound was classed as inactive.

For `CCCC(=O)O[C@]1(C(=O)CO)CC[C@H]2[C@@H]3CCC4=CC(=O)CC[C@]4(C)[C@H]3[C@@H](O)C[C@@]21C`, the call was inactive.

In the case of `CCCCCCCCCCCCCCCCC`, the outcome was inactive.

On to `CO[C@]12C[C@@H](COC(=O)c3cncc(Br)c3)CN(C)[C@@H]1Cc1cn(C)c3cccc2c13`, for which the outcome was inactive.

Turning to `NCCCNCCSP(=O)(O)O`, the call was inactive.

For the compound `CC(=O)OC/C=C(\C)CC/C=C(\C)CCC=C(C)C`, the compound was classed as inactive.

Regarding `CC(C)(C)c1ccc(O)c(O)c1`, the result was inactive.

As to `C=C(C)CS(=O)(=O)O`, the outcome was inactive.

Turning to `NC(CSCC(=O)O)C(=O)O` (stereo not given), the call was inactive.

Regarding `CO/N=C(/C(=O)N[C@@H]1C(=O)N2C(C(=O)OCOC(=O)C(C)(C)C)=C(C)CS[C@H]12)c1csc(N)n1`, the call was inactive.

Consider `CC(C)(c1ccc(O)cc1)c1ccc(O)cc1`, for which the call was inactive.

Consider `O=C1CCCN1C1CCCCC1`, for which the outcome was inactive.

With `CC(C)NC(=O)NC(C)C`, the call was inactive.

As for `CCOC(=O)CC(C)=O`, the outcome was inactive.

Turning to `CN(C)CCCN1c2ccccc2CCc2ccc(Cl)cc21`, the compound was classed as inactive.

As to `CC(C)(C)c1nnc(NS(=O)(=O)c2ccccc2)s1`, the compound was classed as inactive.

As to `O=C(O)CN(CCOCCOCCN(CC(=O)O)CC(=O)O)CC(=O)O`, the call was inactive.

As to `CCCCNC(=O)NCCCC`, the compound was classed as inactive.
